# Paper PMC7862700, “An all-to-all approach to the identification of sequence-specific readers for epigenetic DNA modifications on cytosine”
# Tests used:
# Experiment in all cases: DAPPL (digital affinity profiling via proximity ligation, sequencing); 10 mM Tris-HCl pH 7.5, 50 mM NaCl, 1 mM DTT, 4% glycerol, room temperature, 30 min; GST-TFs on glutathione beads, 16-mer random dsDNA library, 0.1% formaldehyde crosslink after washing; high values mean tight binding
# Details in all cases: protein: recombinant; tags: N-terminal GST; dsDNA, one strand shown
# FLI1 = target: T1, FLI1 (Homo sapiens, UniProt Q01543 1-452)
# T1 sequence: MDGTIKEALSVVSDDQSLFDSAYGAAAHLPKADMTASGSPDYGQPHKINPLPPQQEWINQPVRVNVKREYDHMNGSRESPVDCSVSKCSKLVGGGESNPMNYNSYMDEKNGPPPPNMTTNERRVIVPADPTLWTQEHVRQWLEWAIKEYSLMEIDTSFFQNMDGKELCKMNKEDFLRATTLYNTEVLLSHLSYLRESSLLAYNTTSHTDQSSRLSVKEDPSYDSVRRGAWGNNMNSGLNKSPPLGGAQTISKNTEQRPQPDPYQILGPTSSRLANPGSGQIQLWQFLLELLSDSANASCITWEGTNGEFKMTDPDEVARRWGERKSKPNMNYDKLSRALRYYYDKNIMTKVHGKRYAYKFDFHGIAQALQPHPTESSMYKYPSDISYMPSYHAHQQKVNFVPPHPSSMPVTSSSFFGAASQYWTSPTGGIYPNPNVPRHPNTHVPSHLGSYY
# Summary of the method: (§1)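 Each value of binding signal is a hexamer's read frequency for a factor divided by the same hexamer's frequency in the tag-only sample. Barcoded, bead-captured GST fusions of human transcription factors made in yeast were pooled with that sample and incubated with 200 nmole of a random double-stranded 16-mer DNA library in Tris/NaCl/DTT/glycerol buffer at room temperature for 30 min. Washing, 0.1% formaldehyde crosslinking, proximity ligation, PCR and Illumina NextSeq500 sequencing followed.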
# ELK1 = target: T2, ELK1 (Homo sapiens, UniProt P19419 1-428)
# T2 sequence: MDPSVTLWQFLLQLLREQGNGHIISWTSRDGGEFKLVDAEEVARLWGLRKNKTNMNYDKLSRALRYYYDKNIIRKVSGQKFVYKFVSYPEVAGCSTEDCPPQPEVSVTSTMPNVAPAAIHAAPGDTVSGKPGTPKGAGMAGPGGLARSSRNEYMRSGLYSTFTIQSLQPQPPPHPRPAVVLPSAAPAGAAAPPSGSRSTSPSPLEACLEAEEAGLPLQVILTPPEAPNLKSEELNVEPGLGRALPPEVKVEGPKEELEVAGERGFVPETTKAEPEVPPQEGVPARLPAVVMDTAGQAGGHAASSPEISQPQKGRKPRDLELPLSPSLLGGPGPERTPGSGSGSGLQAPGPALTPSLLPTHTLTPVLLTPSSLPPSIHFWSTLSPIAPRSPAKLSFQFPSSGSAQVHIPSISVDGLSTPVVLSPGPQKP
# Summary of the method: as §1
# GABPA = target: T3, GABPA (Homo sapiens, UniProt Q06546 1-454)
# T3 sequence: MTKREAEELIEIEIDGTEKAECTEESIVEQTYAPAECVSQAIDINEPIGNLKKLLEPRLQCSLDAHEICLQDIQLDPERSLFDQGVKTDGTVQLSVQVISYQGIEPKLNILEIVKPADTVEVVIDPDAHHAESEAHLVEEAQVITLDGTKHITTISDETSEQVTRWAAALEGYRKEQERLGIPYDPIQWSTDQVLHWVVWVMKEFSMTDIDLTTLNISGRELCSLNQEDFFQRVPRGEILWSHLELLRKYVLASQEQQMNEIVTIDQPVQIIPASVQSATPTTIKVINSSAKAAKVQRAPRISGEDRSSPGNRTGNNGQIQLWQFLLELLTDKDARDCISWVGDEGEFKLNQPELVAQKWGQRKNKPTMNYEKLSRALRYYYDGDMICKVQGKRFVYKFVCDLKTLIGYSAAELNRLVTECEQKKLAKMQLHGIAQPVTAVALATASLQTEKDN
# Summary of the method: as §1
# ERG = target: T4, ERG (Homo sapiens, UniProt P11308 1-479)
# T4 sequence: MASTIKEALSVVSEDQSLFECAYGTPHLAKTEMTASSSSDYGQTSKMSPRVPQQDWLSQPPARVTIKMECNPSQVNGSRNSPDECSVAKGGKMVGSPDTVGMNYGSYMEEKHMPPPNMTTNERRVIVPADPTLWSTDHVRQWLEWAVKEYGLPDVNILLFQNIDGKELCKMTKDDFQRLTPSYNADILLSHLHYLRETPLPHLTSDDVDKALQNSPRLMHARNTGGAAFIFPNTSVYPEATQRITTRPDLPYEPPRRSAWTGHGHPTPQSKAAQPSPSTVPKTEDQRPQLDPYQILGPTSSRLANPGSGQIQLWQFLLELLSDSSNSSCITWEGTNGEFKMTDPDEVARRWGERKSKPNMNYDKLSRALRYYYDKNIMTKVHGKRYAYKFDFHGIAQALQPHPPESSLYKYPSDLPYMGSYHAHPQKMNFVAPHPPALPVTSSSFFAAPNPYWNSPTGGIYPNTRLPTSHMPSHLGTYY
# Summary of the method: as §1
# ELF1 = ELF1 (Homo sapiens, UniProt P32519 1-619)
# Chain of ELF1 (P32519 whole entry): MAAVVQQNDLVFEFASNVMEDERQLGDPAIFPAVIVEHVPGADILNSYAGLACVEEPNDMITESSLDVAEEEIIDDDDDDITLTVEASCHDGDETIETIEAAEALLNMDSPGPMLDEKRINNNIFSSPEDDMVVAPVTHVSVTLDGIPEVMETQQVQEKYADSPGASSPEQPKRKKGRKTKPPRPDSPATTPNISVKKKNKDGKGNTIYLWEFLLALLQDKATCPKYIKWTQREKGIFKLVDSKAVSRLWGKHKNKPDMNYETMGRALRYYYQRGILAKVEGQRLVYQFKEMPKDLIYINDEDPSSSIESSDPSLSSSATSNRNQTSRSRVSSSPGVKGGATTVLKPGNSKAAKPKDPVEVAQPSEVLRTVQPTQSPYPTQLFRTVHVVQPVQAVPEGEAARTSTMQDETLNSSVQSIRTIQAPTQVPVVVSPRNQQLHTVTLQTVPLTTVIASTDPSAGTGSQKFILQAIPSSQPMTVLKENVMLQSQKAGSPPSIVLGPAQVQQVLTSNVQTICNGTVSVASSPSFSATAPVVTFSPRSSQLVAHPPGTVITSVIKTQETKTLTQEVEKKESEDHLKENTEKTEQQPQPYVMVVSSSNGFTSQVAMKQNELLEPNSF
# Summary of the method: as §1
# EHF = target: T5, EHF (Homo sapiens, UniProt Q9NZC4 1-300)
# T5 sequence: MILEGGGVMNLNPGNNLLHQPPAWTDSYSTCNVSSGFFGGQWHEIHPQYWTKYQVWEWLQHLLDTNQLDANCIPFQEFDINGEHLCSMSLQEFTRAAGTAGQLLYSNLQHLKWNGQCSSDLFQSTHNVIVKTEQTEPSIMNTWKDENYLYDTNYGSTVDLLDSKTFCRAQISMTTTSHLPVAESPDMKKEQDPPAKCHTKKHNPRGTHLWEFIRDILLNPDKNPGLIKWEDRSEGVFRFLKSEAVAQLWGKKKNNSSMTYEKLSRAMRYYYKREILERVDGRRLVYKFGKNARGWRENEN
# Summary of the method: as §1
# SPI1 = SPI1 (Homo sapiens, UniProt P17947 1-270)
# Summary of the method: as §1
# SPIB = SPIB (Homo sapiens, UniProt Q01892 1-262)
# Chain of SPIB (Q01892 whole entry): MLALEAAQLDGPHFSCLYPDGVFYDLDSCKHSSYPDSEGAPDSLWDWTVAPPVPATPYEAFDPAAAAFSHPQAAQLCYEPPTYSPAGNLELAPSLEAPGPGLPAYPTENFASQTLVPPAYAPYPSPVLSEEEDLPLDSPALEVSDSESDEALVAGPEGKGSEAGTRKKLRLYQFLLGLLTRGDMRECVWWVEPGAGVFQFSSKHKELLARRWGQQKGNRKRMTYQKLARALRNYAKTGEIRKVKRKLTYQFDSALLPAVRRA
# Summary of the method: as §1
# ELK3 = target: T6, ELK3 (Homo sapiens, UniProt P41970 1-407)
# T6 sequence: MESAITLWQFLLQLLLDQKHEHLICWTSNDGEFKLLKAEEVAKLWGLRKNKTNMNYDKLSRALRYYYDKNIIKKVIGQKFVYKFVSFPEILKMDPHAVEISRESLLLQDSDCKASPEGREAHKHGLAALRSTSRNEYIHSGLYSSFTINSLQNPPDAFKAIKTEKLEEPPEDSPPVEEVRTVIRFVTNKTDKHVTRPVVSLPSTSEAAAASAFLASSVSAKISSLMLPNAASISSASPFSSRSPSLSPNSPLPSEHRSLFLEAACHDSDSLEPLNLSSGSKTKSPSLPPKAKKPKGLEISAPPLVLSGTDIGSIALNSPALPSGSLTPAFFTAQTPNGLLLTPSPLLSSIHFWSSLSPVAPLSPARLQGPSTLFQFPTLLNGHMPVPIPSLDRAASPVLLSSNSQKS
# Summary of the method: as §1
Sequence,binding signal (FLI1),binding signal (ELK1),binding signal (GABPA),binding signal (ERG),binding signal (ELF1),binding signal (EHF),binding signal (SPI1),binding signal (SPIB),binding signal (ELK3)
TTCCCG,"1.8 fold enrichment (6-mer frequency, TF over GST control)","1.73 fold enrichment (6-mer frequency, TF over GST control)","1.93 fold enrichment (6-mer frequency, TF over GST control)","2.03 fold enrichment (6-mer frequency, TF over GST control)","1.82 fold enrichment (6-mer frequency, TF over GST control)","1.98 fold enrichment (6-mer frequency, TF over GST control)","2.02 fold enrichment (6-mer frequency, TF over GST control)","2.17 fold enrichment (6-mer frequency, TF over GST control)","1.78 fold enrichment (6-mer frequency, TF over GST control)"
CCGACC,"1.66 fold enrichment (6-mer frequency, TF over GST control)","1.59 fold enrichment (6-mer frequency, TF over GST control)","1.65 fold enrichment (6-mer frequency, TF over GST control)","1.55 fold enrichment (6-mer frequency, TF over GST control)","1.47 fold enrichment (6-mer frequency, TF over GST control)","1.44 fold enrichment (6-mer frequency, TF over GST control)","1.42 fold enrichment (6-mer frequency, TF over GST control)","1.57 fold enrichment (6-mer frequency, TF over GST control)","1.8 fold enrichment (6-mer frequency, TF over GST control)"
AACCTT,"1.3 fold enrichment (6-mer frequency, TF over GST control)","1.25 fold enrichment (6-mer frequency, TF over GST control)","1.25 fold enrichment (6-mer frequency, TF over GST control)","1.26 fold enrichment (6-mer frequency, TF over GST control)","1.33 fold enrichment (6-mer frequency, TF over GST control)","1.33 fold enrichment (6-mer frequency, TF over GST control)","1.26 fold enrichment (6-mer frequency, TF over GST control)","1.34 fold enrichment (6-mer frequency, TF over GST control)","1.33 fold enrichment (6-mer frequency, TF over GST control)"
TGTTCT,"1.4 fold enrichment (6-mer frequency, TF over GST control)","1.4 fold enrichment (6-mer frequency, TF over GST control)","1.28 fold enrichment (6-mer frequency, TF over GST control)","1.38 fold enrichment (6-mer frequency, TF over GST control)","1.39 fold enrichment (6-mer frequency, TF over GST control)","1.4 fold enrichment (6-mer frequency, TF over GST control)","1.29 fold enrichment (6-mer frequency, TF over GST control)","1.35 fold enrichment (6-mer frequency, TF over GST control)","1.21 fold enrichment (6-mer frequency, TF over GST control)"
TCCCTC,"1.58 fold enrichment (6-mer frequency, TF over GST control)","1.6 fold enrichment (6-mer frequency, TF over GST control)","1.47 fold enrichment (6-mer frequency, TF over GST control)","1.45 fold enrichment (6-mer frequency, TF over GST control)","1.51 fold enrichment (6-mer frequency, TF over GST control)","1.48 fold enrichment (6-mer frequency, TF over GST control)","1.5 fold enrichment (6-mer frequency, TF over GST control)","1.58 fold enrichment (6-mer frequency, TF over GST control)","1.47 fold enrichment (6-mer frequency, TF over GST control)"
ACGATT,"1.44 fold enrichment (6-mer frequency, TF over GST control)","1.31 fold enrichment (6-mer frequency, TF over GST control)","1.29 fold enrichment (6-mer frequency, TF over GST control)","1.34 fold enrichment (6-mer frequency, TF over GST control)","1.32 fold enrichment (6-mer frequency, TF over GST control)","1.32 fold enrichment (6-mer frequency, TF over GST control)","1.31 fold enrichment (6-mer frequency, TF over GST control)","1.3 fold enrichment (6-mer frequency, TF over GST control)","1.38 fold enrichment (6-mer frequency, TF over GST control)"
GTTCTC,"1.36 fold enrichment (6-mer frequency, TF over GST control)","1.18 fold enrichment (6-mer frequency, TF over GST control)","1.4 fold enrichment (6-mer frequency, TF over GST control)","1.27 fold enrichment (6-mer frequency, TF over GST control)","1.28 fold enrichment (6-mer frequency, TF over GST control)","1.22 fold enrichment (6-mer frequency, TF over GST control)","1.33 fold enrichment (6-mer frequency, TF over GST control)","1.35 fold enrichment (6-mer frequency, TF over GST control)","1.19 fold enrichment (6-mer frequency, TF over GST control)"
TAAGAA,"1.09 fold enrichment (6-mer frequency, TF over GST control)","1.1 fold enrichment (6-mer frequency, TF over GST control)","1.15 fold enrichment (6-mer frequency, TF over GST control)","1.05 fold enrichment (6-mer frequency, TF over GST control)","1.04 fold enrichment (6-mer frequency, TF over GST control)","1.04 fold enrichment (6-mer frequency, TF over GST control)","1.12 fold enrichment (6-mer frequency, TF over GST control)","1.04 fold enrichment (6-mer frequency, TF over GST control)","1.15 fold enrichment (6-mer frequency, TF over GST control)"
